Compounds without any hit were thinned out: in the full panel of roughly 83,000, 20% have a hit.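 Compound tested at a single concentration for 48 hours in 96-well plates; a percent growth value below 10 was scored as active.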 Values without a mark were called inactive. Activity calls are given as the source filed them.
Columns and labels:
Test in all cases: NCI-60 one-dose screen, 48 h (100 = growth as untreated, 0 = no growth, -100 = all killed)
Conditions in all cases: 10 µM unless noted
[1] = tested on: SK-MEL-2 melanoma
[2] = tested on: EKVX NSCLC
[3] = tested on: SN12C renal
[4] = tested on: UO-31 renal
[5] = tested on: TK-10 renal
[6] = tested on: ACHN renal
[7] = tested on: CAKI-1 renal
[8] = tested on: A498 renal
[9] = tested on: CCRF-CEM leukemia
[10] = tested on: MOLT-4 leukemia
[11] = tested on: RPMI-8226 leukemia
[12] = tested on: OVCAR-8 ovarian
[13] = tested on: OVCAR-5 ovarian
[14] = tested on: OVCAR-4 ovarian
[15] = tested on: SK-OV-3 ovarian
[16] = tested on: IGROV1 ovarian
[17] = tested on: OVCAR-3 ovarian
[18] = tested on: HS 578T breast
[19] = tested on: NCI/ADR-RES ovarian

SMILES	growth [1]	growth [2]	growth [3]	growth [4]	growth [5]	growth [6]	growth [7]	growth [8]	growth [9]	growth [10]	growth [11]	growth [12]	growth [13]	growth [14]	growth [15]	growth [16]	growth [17]	growth [18]	growth [19]
COc1cc(C(=O)N/N=C/c2cc3cc(OCc4ccccc4)ccc3nc2OC)cc(OC)c1OC	85.4%	85.4%	87.9%	81%	72.1%	95.2%	98.2%	95.6%	65.9%	62.5%	35.6%	68.4%	86.9%	63.4%	91.1%	111%	99.4%	61.2%	82.2%
COC(=O)/C=C1\S/C(=N\Nc2ccc([N+](=O)[O-])cc2[N+](=O)[O-])N(C2CCCCC2)C1=O	90.5%	78.5%	21.6%	19.2%	60.2%	42.3%	57.1%	63.1%	17.9%	42.7%	-21.8% (active)	35.4%	84.3%	47.1%	96.8%	58.4%	25.2%	65.2%	29.7%
Cc1cc2nc3cc(C)c(N)cc3[n+](-c3ccccc3)c2cc1N	82.8%	47.3%	13.9%	84.2%	93.8%	89.1%	97.5%	85.7%	58.3%	52.8%	41.4%	40.7%	103%	36.4%	91.3%	79.4%	26.2%	59.2%	101%
Cc1cc(O)c(C2=NN(c3ccc(S(N)(=O)=O)cc3)C(c3ccccc3O)C2)cc1Cl (stereo not drawn)	17.4%	-2.37% (active)	15.1%	9.61% (active)	41.5%	7.54% (active)	-13.6% (active)	20.6%	12.9%	-57.4% (active)	15.4%	4.04% (active)	-15.1% (active)	44%	34.1%	0.983% (active)	-45.8% (active)	8.33% (active)	1.92% (active)
CCCSc1nc2ccc(C)cc2cc1/C=[N+](\[O-])c1ccccc1	68.8%	80.6%	26.1%	44.7%	89.5%	49.2%	70.5%	74.6%	11.2%	27.2%	17.1%	12.4%	74.3%	55%	75.1%	44.4%	-12% (active)	48.6%	7.89% (active)
Oc1ccc(-c2nc3ccc4[nH]ncc4c3c3c2CCCC3)c2cccnc12	5.36% (active)	-23.1% (active)	4.02% (active)	-30.4% (active)	17.4%	2.65% (active)	-25.7% (active)	-25.7% (active)	4.86% (active)	5.17% (active)	-6.23% (active)	9.31% (active)	21.9%	10.2%	-0.881% (active)	6.65% (active)	18.3%	-14.7% (active)	7.95% (active)
O=C(/C=C/c1sc(Cl)nc1Cl)c1ccccc1	104%	101%	44.8%	90.7%	111%	46.9%	93.1%	100%	34.9%	32.3%	14%	93.5%	99.5%	108%	103%	91.9%	46%	103%	101%
O=C(CCc1nnc(-c2c(Cl)cccc2Cl)o1)c1nc2ccccc2[nH]1	59.4%	61%	61.2%	52.1%	64%	81.3%	59.8%	58.4%	47.3%	20.7%	30.9%	57.2%	81.2%	58.8%	64.8%	57.6%	66.4%	82.3%	63.3%
CC(=O)O.CN1[CH-]N(Cc2ccc(C#N)cc2)c2ccccc21.[Ag+]	89.8%	108%	111%	97.4%	103%	106%	104%	99.7%	24.7%	90.1%	88.8%	101%	117%	112%	120%	111%	116%	103%	109%
COc1ccc2cc(C(C)C(=O)Nc3ccc(-c4n[nH]c(=S)n4C4CCCCC4)cc3)ccc2c1 (stereo not drawn)	77%	70.5%	73.4%	-79.3% (active)	95.9%	73.4%	44.7%	77.3%	64.4%	55.9%	54.3%	75.6%	101%	88.1%	105%	88.9%	86.4%	75.1%	50.7%
C/C(=C\C(=O)c1ccc(Cl)cc1)c1ccc(Cl)cc1	98%	79%	103%	59.3%	74.7%	98.3%	87.8%	104%	88.4%	92.6%	75%	95.5%	62.3%	67.3%	94.3%	76.3%	99.2%	96.6%	103%
c1ccc(-c2nc3nonc3nc2-c2ccccc2)cc1	79%	67%	68.7%	36.3%	81.4%	53.9%	51%	-10.9% (active)	80.7%	70.9%	71.9%	72.8%	82.3%	22.7%	74%	60.8%	12.8%	64.3%	74.4%
c1cc2nc(-c3cn[nH]c3)c3c(c2cc1-c1cn[nH]c1)C1CCC3C1 (stereo not drawn)	92.4%	46.3%	66%	40.3%	97.4%	44.9%	28.3%	-6.11% (active)	69%	63%	50.6%	59.3%	67.8%	83.9%	60.2%	48.6%	75.5%	23.2%	64.8%
CC[C@H](C)C(=O)O[C@H]1CCC=C2C=C[C@H](C)[C@H](CC[C@@H]3CC=CC(=O)O3)[C@H]21	81.7%	110%	67.7%	71.8%	105%	86.9%	90.5%	97%	6.89% (active)	45.6%	0.207% (active)	82%	112%	103%	99.6%	83.9%	73.2%	109%	90.9%
O=C(CSc1nc2ccccc2[nH]1)Nc1cccc(Cl)c1	104%	94.7%	93%	77.6%	109%	99.2%	80.7%	73.3%	104%	117%	102%	106%	98.7%	95.7%	97.9%	96.2%	102%	91.9%	103%
COc1ccc(NC(=O)n2nc(/C=C\c3ccc(O)c(OC)c3)cc2/C=C\c2ccc(O)c(OC)c2)cc1	21.4%	52.4%	31.4%	22.7%	63.8%	26%	38.1%	82.5%	11.8%	12.2%	21.3%	32.8%	62.3%	51.5%	60.7%	34.4%	13.6%	28.7%	23.9%

SMILES	growth [1]	growth [2]	growth [3]	growth [4]	growth [5]	growth [6]	growth [7]	growth [8]	growth [9]	growth [10]	growth [11]	growth [12]	growth [13]	growth [14]	growth [15]	growth [16]	growth [17]	growth [18]	growth [19]
Cc1cccc(OCC(O)CN2CCN(c3ccc(Cl)cc3)CC2)c1 (stereo not drawn)	110%	115%	100%	82.4%	106%	108%	93.1%	100%	89%	97.1%	103%	94.9%	103%	106%	115%	124%	104%	107%	102%
CCOC(=O)c1c(C)oc2ncnc(N3CCN(C(=O)COc4ccc(C(C)(C)C)cc4)CC3)c12	93.7%	74%	82.7%	48%	94.1%	85.9%	84.3%	82%	76.2%	59.1%	44.9%	81.5%	96.8%	74.4%	85.4%	73.7%	98.4%	78.8%	73.6%
CN1C(=O)N(C)C2Nn3c(s/c(=C\c4ccccc4)c3=O)=NC21 (stereo not drawn)	109%	96.5%	95.6%	81.8%	115%	97.8%	82.7%	68%	99.5%	109%	101%	96%	100%	101%	100%	100%	100%	96.2%	99.7%
COc1ccc(S(=O)(=O)n2cc(C3OC(c4cc(OC)c(OC)c(OC)c4)=NN3C(C)=O)c3ccccc32)cc1OC (stereo not drawn)	95.5%	78.9%	88%	58.2%	94.9%	85.3%	76.2%	117%	73.4%	58.7%	61.5%	80.9%	85.8%	77.9%	96.6%	83.5%	112%	92.3%	81.7%
C#C[C@]1(O)CC[C@H]2[C@@H]3CC=C4c5sc(Nc6ccccc6)nc5CC[C@]4(C)[C@H]3CC[C@@]21C	16.7%	36.3%	29.2%	13.5%	56.8%	20.1%	21.5%	-37.1% (active)	6.66% (active)	7.73% (active)	-32.1% (active)	33.8%	52%	51.6%	-35.3% (active)	46.7%	31.5%	-19.9% (active)	38.2%
O=C(N=c1oc2ccccc2cc1-c1cc2ccccc2[nH]1)Nc1ccc(Cl)cc1	113%	88.1%	92.6%	61.2%	151%	91.3%	72.2%	121%	109%	95.8%	88.3%	99.7%	101%	91.9%	89.4%	59.7%	103%	96.5%	98.7%
CC(=O)OC[C@H]1OC(Sc2sc(C(=O)c3ccc(C)cc3)c(N)c2-c2nc3ccccc3s2)[C@H](OC(C)=O)[C@@H](OC(C)=O)[C@@H]1OC(C)=O (stereo partly drawn)	93.6%	75%	41.9%	25.7%	99.3%	23.1%	53.7%	98.9%	60.5%	80%	46.5%	58.7%	58.6%	-13.9% (active)	89.9%	48.2%	59.4%	52.5%	62.9%
CCOC(=O)c1nc(Nc2ccc(C(C)=O)cc2)sc1C	106%	97.8%	104%	91.8%	97.9%	101%	94.7%	75.1%	99.9%	97.8%	103%	103%	99.5%	96.4%	107%	103%	105%	105%	101%
CNc1ccc(Nc2cccc(C)c2)c2c1C(=O)c1ccccc1C2=O	60%	164%	80.4%	58.3%	100%	78.1%	131%	89.2%	102%	85.1%	74.3%	99.6%	91.4%	81.6%	86.4%	11.2%	110%	101%	98.8%
Cc1onc2c(-c3ccccc3)n[nH]c(=O)c12	135%	62.8%	101%	106%	78.9%	107%	74.1%	90.2%	106%	76%	107%	116%	98.8%	108%	87.1%	140%	106%	127%	106%
COc1nc2ccccc2cc1-c1nc2c(cnn2-c2ccccc2)c(=O)[nH]1	12.9%	58.5%	65.8%	40.2%	72%	57.6%	42.1%	18.9%	21.1%	40.4%	44.2%	63.3%	79.5%	76.2%	53.8%	48.1%	7.05% (active)	50.2%	40.7%
COc1cc(C)c(Cc2cnc(N)nc2N)cc1OC	87%	100%	105%	88.4%	116%	96.6%	97.8%	107%	108%	62.6%	82.1%	105%	99.6%	99.5%	105%	95.1%	114%	103%	104%
COc1nc2ccccc2cc1-c1nc2c(cnn2-c2ccc(Br)cc2)c(=O)[nH]1	24.3%	42.4%	33.2%	27.1%	40.6%	35.4%	29.4%	8.46% (active)	13.7%	47.7%	20.7%	27.7%	44.1%	57.3%	15.1%	41.8%	-34.2% (active)	23%	4.99% (active)
COc1ccc(C2CC(c3ccc(Nc4ccnc5cc(Cl)ccc45)cc3)=NN2C=O)cc1 (stereo not drawn)	92.5%	68.2%	64.4%	43.2%	91.2%	48.5%	59.2%	101%	14%	25.8%	30.9%	73.3%	102%	62.3%	96.9%	67.5%	52.7%	68.8%	51.7%
CCOc1ccc2nc(SCc3nc4n(n3)S(=O)(=O)c3ccccc3N4C)sc2c1	17.9%	14%	22.2%	-46.3% (active)	-8.01% (active)	4.84% (active)	-39.5% (active)	-25.8% (active)	3.93% (active)	4.81% (active)	30.7%	27.7%	-9.82% (active)	31.2%	35.3%	-30.9% (active)	37.5%	-59.3% (active)	6.82% (active)
COc1cc(/C=C/C(=O)/C=C/c2cc(OC)c3c(c2OC)OCO3)c(OC)c2c1OCO2	28.1%	87.7%	30.4%	57.3%	12.9%	25.5%	29.7%	43%	26.5%	18.7%	15.7%	2.45% (active)	81.8%	32%	78.2%	29.8%	0.304% (active)	63.8%	28.3%
